Consider four compounds from PubChem BioAssay.

Calls of active or inactive are those of the source.

Experiment [1] can be described thus: optical density shifts of acrAB sulA E. coli – strain DRC41, OD650, 48 h, E. coli filamentation inducer project, primary screen (AID 1152).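 Further: E. coli MC1000 strain DRC41 lacking acrAB efflux pump and sulA.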 Conditions: higher = more signal, called active from +8 up or from −8 down.
The nature of experiment [2]: probe aLefty1 binding on compound microarray – biochemical, small-molecule microarray, 635/667 nm fluorescence, primary screen (AID 1153).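 Further: score merges spot fluorescence with signal-to-noise ratio from the scanned slide images.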 The following applies: higher = more signal.
The nature of experiment [3]: plasmodial surface anion channel blockers, osmotic lysis – cell-based, P. falciparum Indochina, OD700, 1 h, primary screen (AID 1154). Conditions: P. falciparum Indochina infected RBC osmotic lysis, higher = more signal, called active from +8 up or from −8 down.
The nature of experiment [4]: plasmodial surface anion channel blockers, osmotic lysis – cell-based, P. falciparum Indochina, OD700, 2 h, primary screen (AID 1155).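 Further: lysis reports solute entry through the parasite surface anion channel PSAC.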 Conditions: P. falciparum Indochina infected erythrocytes, higher = more signal, called active from +8 up or from −8 down.
Experiment [5] is described as follows: changes in parasitized red cell lysis, either direction – P. falciparum Indochina, OD700, 3 h, PSAC antagonist project, primary screen (AID 1156). Conditions: P. falciparum-infected erythrocytes, osmotic lysis, higher = more signal, called active from +8 up or from −8 down.
Experiment [6] in a line: plasmodial surface anion channel blockers, osmotic lysis – cell-based, P. falciparum Indochina, OD700, 18 h, primary screen (AID 1157). The following applies: P. falciparum Indochina infected erythrocytes, osmotic lysis OD700, 18 h; higher = more signal, called active from +8 up or from −8 down.
Experiment [7] in a line: S6 kinase pathway phospho-S6 level changes – cell-based, A549, cytoblot, luminescence, serum-stimulated, primary screen (AID 1158).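 Further: serum-stimulated A549 lung adenocarcinoma cells; signal is phosphorylated S6 detected by cytoblot immunostaining with HRP secondary.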 The following applies: 5 h, higher = more signal.
The target in experiment [8] is NADPH oxidase 2 (Homo sapiens) (UniProt P04839). The experiment in a line: compounds shifting NOX2 Amplex Red fluorescence – cell-based, HEK293-NOX2, PMA-stimulated, NOX inhibitor project, primary screen (AID 1159). Further: test concentration not given here. The following applies: 45 min, higher = more signal, called active from +8 up or from −8 down.
The target of experiment [9] is NADPH oxidase 4 (Homo sapiens) (UniProt Q9NPH5). Kind of experiment: compounds shifting NOX4 Amplex Red fluorescence – cell-based, HEK293-NOX4, tetracycline-induced, NOX inhibitor project, primary screen (AID 1160). Conditions: HEK293-NOX4, Amplex Red H2O2 fluorescence, 45 min; higher = more signal, called active from +8 up or from −8 down.
Experiment [10] addresses NADPH oxidase 5 (Homo sapiens) (UniProt Q96PH1). Kind of experiment: compounds shifting NOX5 Amplex Red fluorescence – cell-based, HEK293-NOX5, NOX inhibitor project, primary screen (AID 1161). The following applies: HEK293-NOX5, ionomycin, 45 min, higher = more signal.
Experiment [11] in a line: compound effects on lung adenocarcinoma cell viability – A549, calcein-AM fluorescence, 48 h, basal, profiling panel (AID 1162). Further: test concentration not given here. The following applies: higher = more signal.
Experiment [12] in a line: compound effects on differentiated 3T3-L1 adipocyte viability – cell-based, 3T3-L1 adipocytes, calcein-AM fluorescence, 48 h, basal, profiling panel (AID 1163). Further: test concentration not given here. Conditions: 3T3-L1 adipocytes viability, higher = more signal.
Experiment [13] can be described thus: compound effects on hepatocellular carcinoma cell viability – HepG2, calcein-AM fluorescence, 48 h, basal, profiling panel (AID 1164). Further: test concentration not given here. The following applies: higher = more signal.
The nature of experiment [14]: compound effects on multiple myeloma cell viability – MM1S, calcein-AM fluorescence, 48 h, basal, profiling panel (AID 1165).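 Further: viability of MM1S multiple myeloma cells under basal unstimulated conditions; test concentration not given here.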 The following applies: higher = more signal.
The nature of experiment [15]: calcein-AM signal in unstimulated myeloma cells – cell-based, calcein-AM fluorescence, 48 h, PK04 Diversity Set, profiling panel (AID 1166).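 Further: cells grown under basal conditions without added stimulus; test concentration not given here.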 The following applies: RPMI8226 myeloma viability, higher = more signal.
The nature of experiment [16]: JC-1 mitochondrial signal, unstimulated HepG2 cells – cell-based, JC-1 fluorescence, 24 h, 100 nL compound, profiling panel (AID 1167). Further: test concentration not given here. The following applies: HepG2 mitochondrial potential, higher = more signal.
Experiment [17] can be described thus: JC-1 mitochondrial signal, unstimulated adipocytes – cell-based, JC-1 fluorescence, 3T3-L1 adipocytes, 24 h, 100 nL compound, profiling panel (AID 1168). Further: test concentration not given here. Conditions: JC-1 mitochondrial fluorescence, higher = more signal, called active from +8 up or from −8 down.
A short description of experiment [18]: JC-1 mitochondrial signal, unstimulated myeloma cells – cell-based, JC-1 fluorescence, RPMI8226, 24 h, 100 nL compound, profiling panel (AID 1169). Further: test concentration not given here. The following applies: JC-1 mitochondrial potential fluorescence, higher = more signal.
Experiment [19] in a line: JC-1 mitochondrial signal, unstimulated MM1S myeloma – cell-based, JC-1 fluorescence, 24 h, 100 nL compound, profiling panel (AID 1170). Further: test concentration not given here. Conditions: MM1S mitochondrial potential, higher = more signal.
Experiment [20] in a line: resazurin metabolic signal in A549 cells – cell-based, resazurin fluorescence, 24 h, PK04 Diversity Set, profiling panel (AID 1171). Further: test concentration not given here. Conditions: A549 viability, higher = more signal, called active from +8 up or from −8 down. For orientation: Resazurin is reduced to fluorescent resorufin, in cell work by metabolically active cells.

NADPH oxidase 5 (Homo sapiens), sequence (Q96PH1 whole entry, looked up): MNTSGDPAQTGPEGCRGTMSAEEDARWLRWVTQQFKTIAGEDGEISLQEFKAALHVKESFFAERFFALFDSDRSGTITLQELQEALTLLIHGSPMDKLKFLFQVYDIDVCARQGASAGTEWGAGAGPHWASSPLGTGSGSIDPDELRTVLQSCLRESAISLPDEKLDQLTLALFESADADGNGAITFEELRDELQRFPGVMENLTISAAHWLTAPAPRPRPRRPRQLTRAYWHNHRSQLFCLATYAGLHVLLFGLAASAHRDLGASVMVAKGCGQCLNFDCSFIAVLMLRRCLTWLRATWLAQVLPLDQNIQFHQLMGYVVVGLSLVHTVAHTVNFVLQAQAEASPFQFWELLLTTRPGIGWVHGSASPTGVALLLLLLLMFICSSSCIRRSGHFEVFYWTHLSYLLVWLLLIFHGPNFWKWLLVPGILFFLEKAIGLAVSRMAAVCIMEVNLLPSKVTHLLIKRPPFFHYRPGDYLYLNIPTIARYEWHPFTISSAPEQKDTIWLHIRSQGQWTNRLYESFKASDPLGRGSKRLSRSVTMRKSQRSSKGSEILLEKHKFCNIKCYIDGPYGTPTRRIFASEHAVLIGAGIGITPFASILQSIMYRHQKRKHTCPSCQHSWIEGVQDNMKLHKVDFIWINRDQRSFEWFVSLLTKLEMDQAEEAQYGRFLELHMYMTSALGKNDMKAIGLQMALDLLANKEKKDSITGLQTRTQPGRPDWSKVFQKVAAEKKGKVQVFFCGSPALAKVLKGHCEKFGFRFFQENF
NADPH oxidase 2 (Homo sapiens), sequence (P04839 whole entry, looked up): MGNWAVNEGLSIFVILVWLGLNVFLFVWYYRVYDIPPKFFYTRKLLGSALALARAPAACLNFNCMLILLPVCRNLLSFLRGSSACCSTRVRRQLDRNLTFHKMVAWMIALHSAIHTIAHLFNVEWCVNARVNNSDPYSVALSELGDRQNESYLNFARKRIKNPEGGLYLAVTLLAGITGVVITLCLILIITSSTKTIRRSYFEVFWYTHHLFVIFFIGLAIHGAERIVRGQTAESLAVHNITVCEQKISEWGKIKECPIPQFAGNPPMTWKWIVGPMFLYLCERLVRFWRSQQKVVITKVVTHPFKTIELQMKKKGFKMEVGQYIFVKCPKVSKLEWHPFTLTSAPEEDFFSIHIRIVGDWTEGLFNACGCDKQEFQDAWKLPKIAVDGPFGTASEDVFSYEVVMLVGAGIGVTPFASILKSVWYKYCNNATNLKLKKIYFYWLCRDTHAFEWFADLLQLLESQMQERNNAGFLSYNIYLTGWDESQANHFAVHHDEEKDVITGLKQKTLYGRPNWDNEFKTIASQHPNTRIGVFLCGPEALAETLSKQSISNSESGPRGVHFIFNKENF
NADPH oxidase 4 (Homo sapiens), sequence (Q9NPH5 whole entry, looked up): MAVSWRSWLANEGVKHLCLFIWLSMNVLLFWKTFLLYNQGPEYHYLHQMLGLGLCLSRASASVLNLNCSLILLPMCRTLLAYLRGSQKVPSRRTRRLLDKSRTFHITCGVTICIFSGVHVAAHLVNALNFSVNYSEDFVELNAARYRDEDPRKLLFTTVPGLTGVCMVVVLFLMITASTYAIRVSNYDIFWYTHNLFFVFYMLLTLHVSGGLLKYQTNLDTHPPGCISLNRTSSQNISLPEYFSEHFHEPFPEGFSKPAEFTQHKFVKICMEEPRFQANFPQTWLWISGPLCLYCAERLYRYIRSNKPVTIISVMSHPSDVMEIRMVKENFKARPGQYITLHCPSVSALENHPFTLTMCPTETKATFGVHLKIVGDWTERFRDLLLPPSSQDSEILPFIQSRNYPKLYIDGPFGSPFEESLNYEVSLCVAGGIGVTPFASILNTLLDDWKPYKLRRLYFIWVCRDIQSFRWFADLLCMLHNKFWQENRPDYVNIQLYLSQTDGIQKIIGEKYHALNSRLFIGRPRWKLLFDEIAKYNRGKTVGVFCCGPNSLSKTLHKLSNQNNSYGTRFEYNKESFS

Consider `CC(C)=CCCC(C)=CCON=C1C[C@@H](O)[C@@H](O)[C@@H]2[C@@H]3C(=O)N(Cc4ccccc4)C(=O)[C@@H]3CC[C@@H]12`, for which the z-score in experiment [1] is -0.0866 (inactive); in [3], 0.391 (inactive); in experiment [4] it was 0.239 (inactive); in experiment [5], 0.0336 (inactive); in [6], -0.0646 (inactive); in experiment [7], -0.444. The z-score was 0.0415 (inactive) in [8]; 0.836 (inactive) in experiment [9]; -0.0355 in experiment [10]; 0.123 in experiment [11]; -0.827 in experiment [12]; -1.45 in experiment [13]. The z-score in experiment [14] was 0.732; in [15] it was 0.107; in [16], 0.786; in [17], 0.199 (inactive); in experiment [18], -0.11; in experiment [19], -0.689. Besides, the z-score in experiment [20] is 0.708 (inactive). Also, in experiment [2], the composite z-score was -0.241.

Consider `COC(=O)[C@H](C)NC(=O)CCC1CC(OC(=O)NCc2ccc3c(c2)OCO3)CC2(CCCC(COC(=O)NCC3CCCCC3)O2)O1` (stereo not given in full), for which the z-score in experiment [1] is -0.23 (inactive); in experiment [3], 0.858 (inactive); in experiment [4], -0.53 (inactive); in experiment [5], -0.508 (inactive); in experiment [6], -0.167 (inactive); in [7] it was 0.224. Besides, the z-score in experiment [8] was -0.373 (inactive); in experiment [9], 0.62 (inactive); in [10], -0.651; in experiment [11], -0.374; in experiment [12] it was -0.335; in experiment [13] it was -0.653. For the same compound, the z-score in experiment [14] was -3.22; in experiment [15], -0.103; in experiment [16], -0.283; in experiment [17] it was -0.183 (inactive); in experiment [18], 0.34; in experiment [19] it was -0.0549. For the same compound, the z-score in experiment [20] is 0.619 (inactive). Also, in experiment [2], the composite z-score is -0.0984.

Turning to `CCCNC(=O)OC[C@H]1O[C@H](CCON=C(C)CCC(=O)OC[C@H]2O[C@H](c3ccccc3)C=C[C@@H]2Oc2ccc(OC)cc2)C=C[C@@H]1Oc1ccc(OC)cc1`, the z-score in experiment [1] was 0.3 (inactive); in experiment [3], 2.17 (inactive); in [4], 0.767 (inactive); in [5], 0.753 (inactive); in experiment [6], 0.49 (inactive); in experiment [7] it was -0.441. The z-score was -0.245 (inactive) in experiment [8]; 0.337 (inactive) in experiment [9]; -0.295 in experiment [10]; 0.415 in [11]; 0.354 in experiment [12]; -0.208 in experiment [13]. The z-score in experiment [14] is -1.31; in experiment [15], -0.303; in experiment [16], 1.26; in experiment [17] it was 0.000229 (inactive); in experiment [18], 0.625; in experiment [19] it was 0.33. The z-score in experiment [20] is 0.748 (inactive). In experiment [2], the composite z-score is -0.0477.

Regarding `CO[C@H]1COC(=O)CC=C[C@H](C)COC(=O)[C@@H](C)NC(=O)CC=C[C@@H]1C`, the z-score in experiment [1] is -0.447 (inactive); in experiment [3], -0.499 (inactive); in experiment [4] it was -1.13 (inactive); in experiment [5], 0.475 (inactive); in [6] it was -2.08 (inactive); in [7], 1.27. Moreover, the z-score is 0.157 (inactive) in experiment [8]; 0.148 (inactive) in [9]; -0.0359 in [10]; -0.752 in [11]; 0.197 in experiment [12]; -1.46 in [13]. The z-score is 0.735 in experiment [14]; -1.5 in [15]; 0.187 in experiment [16]; -0.546 (inactive) in experiment [17]; -0.111 in experiment [18]; -0.609 in [19]. Moreover, in experiment [20], the z-score was 0.0702 (inactive). Further, the composite z-score in [2] stood at 0.0669.
